Here are results for three compounds from PubChem BioAssay (EPA / NIEHS).

Molecules are shown by their SMILES. The source made the active and inactive calls. How the source made its calls: active means hit-call score of the fitted dose curve at least 0.9, where 1 is the maximum; inactive means score below 0.9.

Common to all, as to settings: mRNA level, 48 h; actives raise or lower the signal
Read-out in assay [1]: Pro-epidermal growth factor (Homo sapiens) (UniProt P01133)
Briefly: LTEA_HepaRG_EGF: Life Technologies and Expression Analysis (LTEA) Assay for Epidermal growth factor (EGF) using HepaRG (AID 2283489). The procedure, abridged: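 HepaRG cells (~100,000/well, 48 h pre-culture) exposed in duplicate for 48 h in serum-free induction medium to 8 half-log concentrations up to 100 uM in 0.5% DMSO. EGF mRNA by qRT-PCR, normalized to ACTB/GAPDH/POLR2A; bidirectional fit versus DMSO.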

Read-out in assay [2]: Ezrin (EZR), EZR (gene 7430)
Briefly: LTEA_HepaRG_EZR: Life Technologies and Expression Analysis (LTEA) Assay for Ezrin (EZR) using HepaRG (AID 2283491). A digest of the protocol:
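EZR transcript levels came from Fluidigm qRT-PCR and were normalized to three housekeeping genes after 48 h chemical exposure of HepaRG cells. Dosing used an 8-point half-log series with a 100 uM top concentration in 0.5% DMSO, tested in duplicate; both directions were fitted versus vehicle.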

Read-out in assay [3]: Cytochrome P450 3A7 (Homo sapiens) (UniProt P24462)
Briefly: LTEA_HepaRG_CYP3A7: Life Technologies and Expression Analysis (LTEA) Assay for CYP3A7 using HepaRG (AID 2283492). A digest of the protocol: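 Differentiated HepaRG cells in serum-free induction medium exposed 48 h in duplicate to 8-point half-log series from 100 uM top in 0.5% DMSO. CYP3A7 mRNA by qRT-PCR, normalized to ACTB/GAPDH/POLR2A, bidirectional fit versus DMSO.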

Read-out in the next assay: CYP3A5 (gene 1577)
Briefly: LTEA_HepaRG_CYP3A5: Life Technologies and Expression Analysis (LTEA) Assay for CYP3A5 using HepaRG (AID 2283493). The procedure, abridged:
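Human HepaRG hepatic cells receive 48 h chemical treatment at eight concentrations (half-log steps from 100 uM) in 0.5% DMSO. Expression of CYP3A5 is quantified by Fluidigm qRT-PCR and normalized to three reference genes.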

Read-out in assay [4]: Fatty Acid-Binding Protein 1 (FABP1), FABP1 (gene 2168)
Briefly: LTEA_HepaRG_FABP1: Life Technologies and Expression Analysis (LTEA) Assay for Fatty Acid-Binding Protein 1 (FABP1) using HepaRG (AID 2283494). A digest of the protocol:
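qRT-PCR readout of FABP1 transcript (normalized to three housekeeping genes) after 48 h chemical exposure of HepaRG cells; eight concentrations, half-log steps, max 100 uM, 0.5% DMSO vehicle; gain or loss fitted relative to DMSO baseline.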

Read-out in assay [5]: Cytochrome P450 4A22 (Homo sapiens) (UniProt Q5TCH4)
As to the kind of experiment: LTEA_HepaRG_CYP4A22: Life Technologies and Expression Analysis (LTEA) Assay for Cytochrome P450 4A22 (CYP4A22) using HepaRG (AID 2283495). A digest of the protocol: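 Differentiated HepaRG cells in serum-free induction medium exposed 48 h in duplicate to eight half-log concentrations up to 100 uM in 0.5% DMSO. CYP4A22 mRNA quantified by TaqMan qRT-PCR, normalized to ACTB, GAPDH and POLR2A; bidirectional fit versus DMSO.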

Read-out in assay [6]: Cytochrome P450 7A1 (Homo sapiens) (UniProt P22680)
As to the kind of experiment: LTEA_HepaRG_CYP7A1: Life Technologies and Expression Analysis (LTEA) Assay for Cytochrome P450 7A1 (CYP7A1) using HepaRG (AID 2283496). The procedure, abridged:
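HepaRG, 48 h exposure, 8-pt half-log series from 100 uM, 0.5% DMSO vehicle, duplicates. Readout: TaqMan qRT-PCR mRNA vs three housekeeping genes; bidirectional curve fit against DMSO baseline.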

Read-out in assay [7]: Glutathione S-Transferase (GSTA2), GSTA2 (gene 2939)
As to the kind of experiment: LTEA_HepaRG_GSTA2: Life Technologies and Expression Analysis (LTEA) Assay for Glutathione S-Transferase (GSTA2) using HepaRG (AID 2283497). The procedure, abridged: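 qRT-PCR readout of GSTA2 transcript, normalized to three housekeeping genes, fitted bidirectionally against 0.5% DMSO baseline. Differentiated HepaRG cells received compound for 48 h at 8 concentrations (top 100 uM, half-log steps).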

Read-out in assay [8]: Glutamate-cysteine ligase catalytic (GCLC), GCLC (gene 2729)
As to the kind of experiment: LTEA_HepaRG_GCLC: Life Technologies and Expression Analysis (LTEA) Assay for Glutamate-cysteine ligase catalytic (GCLC) using HepaRG (AID 2283498). A digest of the protocol: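 HepaRG, 48 h exposure, 8-pt half-log series from 100 uM, 0.5% DMSO vehicle; TaqMan qRT-PCR for GCLC mRNA, housekeeping-normalized; bidirectional curve fit vs DMSO baseline.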

Read-out in assay [9]: growth arrest and DNA damage 45 (GADD45G), GADD45G (gene 10912)
As to the kind of experiment: LTEA_HepaRG_GADD45G: Life Technologies and Expression Analysis (LTEA) Assay for growth arrest and DNA damage 45 (GADD45G) using HepaRG (AID 2283499). A digest of the protocol: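 Differentiated human HepaRG cells, 48 h post-plating, exposed 48 h in serum-free induction medium to 8 half-log concentrations (top 100 uM, 0.5% DMSO) in duplicate. GADD45G mRNA measured by Fluidigm TaqMan qRT-PCR, normalized to ACTB, GAPDH, POLR2A; bidirectional fit versus DMSO.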

Read-out in assay [10]: Glutamate-cysteine ligase regulatory (GCLM), GCLM (gene 2730)
Briefly: LTEA_HepaRG_GCLM: Life Technologies and Expression Analysis (LTEA) Assay for Glutamate-cysteine ligase regulatory (GCLM) using HepaRG (AID 2283500). The procedure, abridged:
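Endpoint is GCLM transcript level by qRT-PCR, normalized to three housekeeping genes, after 48 h chemical exposure of human HepaRG cells (0.5% DMSO vehicle, top 100 uM, half-log dilutions). Fitting was bidirectional relative to DMSO.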

Read-out in assay [11]: Glutathione S-transferase M3 (GSTM3), GSTM3 (gene 2947)
As to the kind of experiment: LTEA_HepaRG_GSTM3: Life Technologies and Expression Analysis (LTEA) Assay for Glutathione S-transferase M3 (GSTM3) using HepaRG (AID 2283501). The procedure, abridged:
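Differentiated human HepaRG cells were exposed in duplicate for 48 h in serum-free induction medium, 8 points from 100 uM top in half-log steps, 0.5% DMSO. GSTM3 mRNA was measured by TaqMan qRT-PCR, normalized to ACTB, GAPDH and POLR2A; bidirectional fit versus DMSO.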

Read-out in assay [12]: Heat shock 70 kDa protein 1 (HSPA1A), gene 3303
Briefly: LTEA_HepaRG_HSPA1A: Life Technologies and Expression Analysis (LTEA) Assay for Heat shock 70 kDa protein 1 (HSPA1A) using HepaRG (AID 2283502). The procedure, abridged: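 Cells were plated and cultured for 48 h, then switched to serum-free induction medium. Chemicals were added at eight half-log concentrations up to 100 uM for 48 h. RNA was then isolated and HSPA1A measured by qRT-PCR with bidirectional curve fitting against DMSO.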

Read-out in assay [13]: Hypoxia-inducible factor 1-alpha (Homo sapiens) (UniProt Q16665)
Briefly: LTEA_HepaRG_HIF1A: Life Technologies and Expression Analysis (LTEA) Assay for Hypoxia-inducible factor 1 (HIF1A) Trancription factor using HepaRG (AID 2283503). The procedure, abridged:
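HIF1A transcript level read by qRT-PCR (ACTB, GAPDH, POLR2A normalization) after 48 h chemical exposure of HepaRG cultures. Eight half-log concentrations, top 100 uM, 0.5% DMSO vehicle, duplicates; bidirectional curve fit against DMSO baseline.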

Read-out in assay [14]: 3-Hydroxy-3-Methylglutaryl-CoA Synthase 2 (HMGCS2), HMGCS2 (gene 3158)
Briefly: LTEA_HepaRG_HMGCS2: Life Technologies and Expression Analysis (LTEA) Assay for 3-Hydroxy-3-Methylglutaryl-CoA Synthase 2 (HMGCS2) using HepaRG (AID 2283504). A digest of the protocol: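 Human HepaRG cells in serum-free induction medium were exposed in duplicate for 48 h to 8-point half-log series from 100 uM top in 0.5% DMSO. HMGCS2 mRNA measured by TaqMan qRT-PCR, normalised to ACTB, GAPDH, POLR2A; bidirectional fit versus DMSO.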

Read-out in a further assay: HGF (gene 3082)
Briefly: LTEA_HepaRG_HGF: Life Technologies and Expression Analysis (LTEA) Assay for Hepatocyte Growth Facto (HGF) using HepaRG (AID 2283505). The procedure, abridged:
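Differentiated HepaRG cells in serum-free induction medium exposed 48 h in duplicate, 8 half-log concentrations from 100 uM in 0.5% DMSO. HGF mRNA by qRT-PCR, normalised to ACTB, GAPDH, POLR2A; bidirectional fitting.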

Read-out in assay [15]: Insulin Like Growth Factor 1 (IGF1), IGF1 (gene 3479)
Briefly: LTEA_HepaRG_IGF1: Life Technologies and Expression Analysis (LTEA) Assay for Insulin Like Growth Factor 1 (IGF1) using HepaRG (AID 2283506). A digest of the protocol: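 Cells are thawed, plated and cultured 48 h, then exposed in duplicate to chemical (highest 100 uM, half-log steps, 0.5% DMSO) for another 48 h. Total RNA is analysed by Fluidigm qRT-PCR for IGF1 expression relative to vehicle.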

Read-out in assay [16]: Intercellular Adhesion Molecule 1 (ICAM1), ICAM1 (gene 3383)
Briefly: LTEA_HepaRG_ICAM1: Life Technologies and Expression Analysis (LTEA) Assay for Intercellular Adhesion Molecule 1 (ICAM1) using HepaRG (AID 2283507). The procedure, abridged:
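Differentiated human HepaRG cells in serum-free induction medium exposed 48 h in duplicate to 8 half-log concentrations (top 100 uM, 0.5% DMSO). ICAM1 mRNA quantified by TaqMan qRT-PCR, normalized to ACTB, GAPDH and POLR2A; bidirectional fitting versus DMSO.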

Read-out in assay [17]: Insulin-like growth factor-binding protein 1 (IGFBP1), IGFBP1 (gene 3484)
Briefly: LTEA_HepaRG_IGFBP1: Life Technologies and Expression Analysis (LTEA) Assay for Insulin-like growth factor-binding protein 1 (IGFBP1) using HepaRG (AID 2283508). A digest of the protocol:
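HepaRG cells, plated 48 h then switched to serum-free induction medium, exposed in duplicate for 48 h to 8-point half-log series from 100 uM in 0.5% DMSO. mRNA measured by qRT-PCR, normalized to ACTB/GAPDH/POLR2A; bidirectional fit versus DMSO.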

Read-out in assay [18]: Early growth response protein 1 (EGR1) transcription factor, EGR1 (gene 1958)
Briefly: LTEA_HepaRG_EGR1: Life Technologies and Expression Analysis (LTEA) Assay for Early growth response protein 1 (EGR1) transcription factor using HepaRG (AID 2283490). A digest of the protocol:
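HepaRG, 48 h exposure, 8-pt half-log series from 100 uM, 0.5% DMSO vehicle; EGR1 transcript by TaqMan qRT-PCR (Fluidigm array), housekeeping-normalized; bidirectional fit relative to DMSO baseline.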

Hypoxia-inducible factor 1-alpha (Homo sapiens), sequence (Q16665 whole entry, looked up): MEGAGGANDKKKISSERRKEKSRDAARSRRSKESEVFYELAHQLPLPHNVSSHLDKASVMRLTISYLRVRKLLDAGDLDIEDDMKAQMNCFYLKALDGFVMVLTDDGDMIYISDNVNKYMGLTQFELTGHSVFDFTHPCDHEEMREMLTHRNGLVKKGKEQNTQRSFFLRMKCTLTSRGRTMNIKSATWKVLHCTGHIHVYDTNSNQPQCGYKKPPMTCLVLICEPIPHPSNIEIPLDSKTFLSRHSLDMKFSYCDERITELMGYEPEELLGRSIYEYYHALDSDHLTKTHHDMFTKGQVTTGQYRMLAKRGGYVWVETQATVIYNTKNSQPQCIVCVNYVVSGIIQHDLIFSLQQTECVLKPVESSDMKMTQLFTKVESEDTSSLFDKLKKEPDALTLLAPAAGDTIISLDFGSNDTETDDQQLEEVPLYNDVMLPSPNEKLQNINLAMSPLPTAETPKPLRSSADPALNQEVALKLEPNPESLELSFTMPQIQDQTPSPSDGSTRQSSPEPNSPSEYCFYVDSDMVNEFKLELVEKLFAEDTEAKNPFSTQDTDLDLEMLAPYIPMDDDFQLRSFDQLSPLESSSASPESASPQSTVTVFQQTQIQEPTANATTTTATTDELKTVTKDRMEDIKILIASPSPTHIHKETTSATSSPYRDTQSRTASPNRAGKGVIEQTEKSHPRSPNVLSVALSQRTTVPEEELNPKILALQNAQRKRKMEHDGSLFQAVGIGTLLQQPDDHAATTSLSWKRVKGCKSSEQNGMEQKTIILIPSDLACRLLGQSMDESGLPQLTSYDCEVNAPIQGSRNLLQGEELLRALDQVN
Cytochrome P450 3A7 (Homo sapiens), sequence (P24462 whole entry, looked up): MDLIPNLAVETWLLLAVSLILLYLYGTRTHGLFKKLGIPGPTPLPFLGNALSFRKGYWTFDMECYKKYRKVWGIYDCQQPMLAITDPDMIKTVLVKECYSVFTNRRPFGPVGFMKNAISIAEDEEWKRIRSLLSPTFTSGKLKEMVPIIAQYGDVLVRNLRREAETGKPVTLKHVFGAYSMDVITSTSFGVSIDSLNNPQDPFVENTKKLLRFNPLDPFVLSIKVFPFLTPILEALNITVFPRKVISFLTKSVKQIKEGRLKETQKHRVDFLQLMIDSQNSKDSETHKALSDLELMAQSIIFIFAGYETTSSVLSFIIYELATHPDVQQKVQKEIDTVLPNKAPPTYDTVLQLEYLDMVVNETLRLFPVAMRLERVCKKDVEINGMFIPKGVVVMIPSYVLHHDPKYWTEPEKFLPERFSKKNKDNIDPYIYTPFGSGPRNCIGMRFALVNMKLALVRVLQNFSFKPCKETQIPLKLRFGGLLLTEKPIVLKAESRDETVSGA

The AC50 is the concentration giving half of the maximal activity seen. Consider `CNCc1cc(F)ccc1Oc1ccc(Cl)c(Cl)c1`, for which the AC50 was 79.4 µM (active) in [1]; 77.5 µM (active) in assay [3]; 84 µM (active) in [4]; 74.9 µM (active) in [5]; 85.1 µM (active) in [6]; 92.7 µM (active) in assay [7]. Also, the AC50 is 78.4 µM (active) in assay [12]; 88.6 µM (active) in assay [14]; 86.6 µM (active) with HGF (gene 3082); 89.4 µM (active) in assay [15]; 79.2 µM (active) in assay [16]; 73.5 µM (active) in assay [17]. The compound was called inactive (in assay [2]; in the assay with CYP3A5 (gene 1577); in [8]; in assay [9]; in assay [10]; in assay [11]). In addition, the compound was called inactive in [13].
On to `COc1cc(S(=O)(=O)O)c(C)cc1N=Nc1c(O)ccc2cc(S(=O)(=O)O)ccc12`, for which the compound was classed as inactive (in assay [1]; in assay [18]; in assay [2]; in [3]; with CYP3A5 (gene 1577); in assay [4]). The result in [5], in assay [6], in [7], in assay [8], in assay [10] and in [11] was inactive. The outcome (in [12]; in [13]; in assay [14]; with HGF (gene 3082); in assay [15]; in assay [16]) was inactive. The compound was called inactive in assay [17].
Regarding `Cc1ccc(N(C)C)cc1`, the outcome (in assay [1]; in assay [18]; in [2]; in [3]; with CYP3A5 (gene 1577); in assay [4]) was inactive. The compound was called inactive in assay [5], in assay [6], in assay [7], in [8], in assay [10] and in [11]. The compound was classed as inactive (in [13]; in assay [14]; with HGF (gene 3082); in assay [15]; in assay [16]; in [17]).
